The entries come from a sample that favours hits as a whole.
STK33 kin inh = blocks human STK33 kinase activity; ADP-Glo luminescence, MBP substrate; hit rate 0.44% among 27,000; inhibition, % at 12.5 µM; in the data active = inhibition above about 20%; inconclusive = no clear call, values can overlap the other calls
Target sequence (Q9BYT3 whole entry, looked up): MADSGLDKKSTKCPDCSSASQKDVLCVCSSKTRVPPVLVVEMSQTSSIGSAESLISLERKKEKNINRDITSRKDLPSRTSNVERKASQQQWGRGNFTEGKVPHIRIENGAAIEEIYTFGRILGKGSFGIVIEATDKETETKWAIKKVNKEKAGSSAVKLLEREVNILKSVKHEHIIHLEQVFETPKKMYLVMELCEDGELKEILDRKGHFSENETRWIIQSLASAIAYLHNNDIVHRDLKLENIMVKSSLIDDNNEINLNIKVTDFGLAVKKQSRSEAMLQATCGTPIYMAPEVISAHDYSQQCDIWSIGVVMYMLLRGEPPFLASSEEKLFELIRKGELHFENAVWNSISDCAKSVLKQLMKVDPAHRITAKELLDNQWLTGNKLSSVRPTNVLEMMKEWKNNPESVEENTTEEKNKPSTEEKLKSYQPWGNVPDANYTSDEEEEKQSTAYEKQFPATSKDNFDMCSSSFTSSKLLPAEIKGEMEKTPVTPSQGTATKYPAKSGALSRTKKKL
PD-1 reversal = activators reversing PD-1 mediated T-cell inhibition. primary human CD4 T cells, PD-L1 beads, CellTiter-Glo 96 h. activation, % (test concentration not listed). 29,000 tested, under 10 active; call rule not given here;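 also: 0% = median vehicle wells and 100% = positive control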
NOMO-1 viab = STK33 inhibitor candidate reducing NOMO-1 cell viability | NOMO-1 AML viability, CellTiter-Glo luminescence, 72 h | inhibition, % (test concentration not listed) | hit rate 7.5% among 37,000; in the data active = inhibition above about 80%; inconclusive = no clear call, values can overlap the other calls
* hit, by the source's call; ? = inconclusive; · = no result shown.

SMILES	STK33 kin inh	PD-1 reversal	NOMO-1 viab
COc1cc(C2NC(=S)NC(c3ccccc3)=C2C(=O)c2ccccc2)cc(I)c1OCCO (centres undefined)	-8.1	-3.9	25.9
COc1cc(NC(=O)COc2cc(C)c(Cl)c(C)c2)ccc1NC(=O)c1ccco1	1.1	1.7	-17.5
C[C@@H]1O[C@@H](O[C@H]2[C@@H]3C=CO[C@@H](O[C@@H]4O[C@H](CO)[C@@H](O)[C@H](O)[C@H]4O)[C@@H]3[C@@]3(CO)O[C@@H]23)[C@H](O)[C@H](OC(=O)/C=C/c2ccc(O)cc2)[C@H]1O	-11.4	·	·
Clc1ccc2nc(Cl)cc(-c3ccccc3)c2c1	·	-0.9	70.8
C[C@H](CO)N1C[C@H](C)[C@H](CN(C)Cc2ccccc2)Oc2c(NC(=O)c3nc4ccccc4s3)cccc2C1=O	·	-3.8	44.7
O=[N+]([O-])c1nn(-c2ccccc2)n(O)c1=NCc1ccco1	0.7	-2.3	33.9
C[C@@H]1CCCCO[C@H](CN(C)Cc2ccc(Cl)c(Cl)c2)[C@@H](C)CN([C@H](C)CO)C(=O)c2cc(NC(=O)CCCCCC(=O)Nc3ccccc3N)ccc2O1	·	-1.1	125.7*
CN(C)CCCNc1ncnc2c1sc1nc(N3CCOCC3)c3c(c12)CCC3	1.6	-1.9	97.8*
C[C@@H]1CN([C@@H](C)CO)C(=O)c2cccc(NC(=O)c3cnccn3)c2O[C@@H]1CN(C)Cc1ccc(Cl)c(Cl)c1	·	·	10.5
C[C@H](CO)N1C[C@H](C)[C@H](CN(C)Cc2ccc(C(=O)O)cc2)Oc2c(NC(=O)Nc3ccc(F)cc3)cccc2C1=O	·	1.0	12.6
Cc1ccc([N+](=O)[O-])cc1NC(=O)CN(c1cc(C(F)(F)F)ccc1Cl)S(C)(=O)=O	-0.2	0.4	22.0
C[C@@H]1CN([C@H](C)CO)C(=O)c2cccc(NC(=O)Nc3ccc(C(F)(F)F)cc3)c2O[C@@H]1CN(C)Cc1ccc2c(c1)OCO2	·	-3.7	103.5*
C[C@H]1CN([C@@H](C)CO)C(=O)c2cc(NC(=O)Nc3cccc4ccccc34)ccc2O[C@H]1CN(C)CC1CCCCC1	·	-0.6	24.5
C[C@@H]1CN([C@@H](C)CO)C(=O)Cc2cc(NC(=O)Nc3ccc(F)cc3)ccc2O[C@@H]1CN(C)Cc1ccc(C(F)(F)F)cc1	-2.8	-6.0	113.2*
Cc1ccc(CN2C(=O)C(O)(CC(=O)c3c(C)coc3C)c3cc(Cl)ccc32)cc1 (centres undefined)	-0.1	0.8	127.6*
CC(C)[C@@H]1CC[C@@H](C)C[C@H]1OC(=O)c1ccccc1	2.5	·	18.7
COc1ccc(NC(=O)Nc2ccc3c(c2)CC(=O)N([C@H](C)CO)C[C@@H](C)[C@@H](CN(C)CC2CCCCC2)O3)cc1	-1.1	0.0	31.3
COc1ccc(CN(C)C[C@H]2Oc3ccc(NC(=O)Nc4cccc5ccccc45)cc3C(=O)N([C@H](C)CO)C[C@H]2C)cc1	·	·	-4.5
COc1ccc(NC(=O)Nc2ccc3c(c2)CC(=O)N([C@H](C)CO)C[C@H](C)[C@H](CN(C)CC2CCCCC2)O3)cc1	-1.0	·	61.3
C[C@@H]1CCC2C(C)(C)CCC[C@@]2(C)[C@@]1(O)CC/C(=C\CO)CO (some centres undefined)	-0.4	·	·
Cn1c(SCC(=O)Nc2ccc(Cl)cc2Cl)nc2ccccc2c1=O	4.0	-4.2	28.7
CC(=O)O[C@@H]1CC2C(C)(C)CCC[C@]2(CO)C2=C1C(=O)C(C(C)C)C(=O)C2=O (some centres undefined)	-0.9	-0.8	3.1
CC(NS(=O)(=O)c1ccccc1)C(=O)Nc1ccccc1F (centres undefined)	4.5	1.6	-4.8
O=C(Cn1cnc2sc3c(c2c1=O)CCCC3)NCCC(=O)N1CCN(c2ccc(F)cc2)CC1	·	1.0	-0.4
CCN(CC)C(=O)c1ccc(Nc2nnc(-c3ccc(C)c(S(N)(=O)=O)c3)c3ccccc23)cc1	1.8	·	-4.6
SMILES	STK33 kin inh	PD-1 reversal	NOMO-1 viab
OC(CNC1CCCC1)Cn1c2ccc(Cl)cc2c2cc(Cl)ccc21 (centres undefined)	1.0	-17.1	119.0*
C[C@@H]1CN([C@H](C)CO)C(=O)c2cc(NC(=O)Nc3ccc(C(F)(F)F)cc3)ccc2O[C@H]1CN(C)S(=O)(=O)c1cccs1	0.8	-7.1	45.3
O=C(NC1CCN(C(=O)c2c(Cl)cccc2Cl)CC1)C1CCCCC1	1.3	1.0	13.3
COc1ccc(OC)c(C2N=C(Nc3nc4ccccc4s3)NC3=C2C(=O)CC(C)(C)C3)c1 (centres undefined)	0.0	·	115.2*
N#Cc1ccc(CSc2nc(-c3cccs3)c3c(c2C(=O)O)CCCC3)cc1	-2.8	4.2	10.7
Cc1ccnc(SCC(=O)Nc2ccc(Br)cc2F)n1	-4.0	-0.1	12.0
C[C@@H]1O[C@@H](O[C@H]2[C@H](O[C@H]3[C@H](O[C@H]4CC[C@@]5(C)C(CC[C@]6(C)C5CC=C5[C@@H]7CC(C)(C)C[C@@H](O)[C@]7(C)CC[C@]56C)[C@@]4(C)CO)O[C@H](C(=O)O)[C@@H](O)[C@@H]3O)OC[C@H](O)[C@@H]2O)[C@H](O)[C@H](O)[C@H]1O (some centres undefined)	-1.7	-0.3	18.3
C=CCSc1nc(N)c(C(=O)Nc2ccccc2)cc1C(N)=O	·	2.8	4.0
C[C@H](CO)N1C[C@H](C)[C@@H](CN(C)S(=O)(=O)c2cccs2)Oc2ccc(NC(=O)Nc3ccc(C(F)(F)F)cc3)cc2C1=O	·	-1.2	92.0*
O=C(NCCCc1ccccc1)N1c2ccccc2Sc2ccccc21	·	0.3	64.8
C[C@H](CO)N1C[C@H](C)[C@H](CN(C)Cc2ccc3c(c2)OCO3)Oc2c(NC(=O)Nc3ccc(C(F)(F)F)cc3)cccc2C1=O	·	-4.5	104.1*
Cc1c(C(=O)OC(C)C)sc2ncn(CC(=O)Nc3ccccc3C(F)(F)F)c(=O)c12	-5.8	·	20.7
C[C@@H]1O[C@@H](O[C@H]2[C@H](O[C@H]3CC[C@@]4(C)C(CC[C@]5(C)C4CC=C4C6CC(C)(C)CC[C@]6(C(=O)O)CC[C@]45C)[C@]3(C)CO)OC[C@H](O)[C@@H]2O)[C@H](O)[C@H](O)[C@H]1O (some centres undefined)	-9.1	-8.7	119.3*
CCCC(O)/C(=C/C1=C(C(=O)CC(CC(=O)O)OC(N)=O)C(=O)c2cccc(O)c2C1=O)CC(C(=O)O)[N+](C)(C)C (centres undefined)	-3.2	-15.7	108.3*
CC1(C)CC[C@]2(C(=O)O)CC[C@]3(C)C(=CCC4[C@@]5(C)CC[C@H](O[C@@H]6O[C@H](CO)[C@@H](O)[C@H](O)[C@H]6O)[C@@](C)(CO)C5CC[C@]43C)[C@@H]2C1 (some centres undefined)	0.8	·	·
C[C@H]1CN([C@@H](C)CO)C(=O)c2cccc(NC(=O)Nc3ccc(C(F)(F)F)cc3)c2O[C@@H]1CN(C)C(=O)Nc1cccc2ccccc12	·	·	101.9*
COc1cccc(-c2cc(=O)c3ccccc3o2)c1N	1.7	0.1	64.3
C[C@H](CO)N1C[C@H](C)[C@H](CN(C)C(=O)Nc2cccc3ccccc23)Oc2ccc(NC(=O)Nc3ccc(C(F)(F)F)cc3)cc2C1=O	·	-2.7	114.2*
C[C@@H]1CN([C@H](C)CO)C(=O)Cc2cc(NC(=O)Nc3ccc4c(c3)OCO4)ccc2O[C@@H]1CN(C)S(=O)(=O)c1ccccc1	6.2	·	2.7
Cc1ccccc1NC(=O)CSc1n[nH]c(-c2ccncc2)n1	-2.5	2.4	-5.4
C[C@@H]1CN([C@H](C)CO)C(=O)c2cccc(NC(=O)Nc3ccc(F)cc3)c2O[C@H]1CN(C)S(=O)(=O)c1cccs1	·	0.7	13.0
Cc1ccc(S(=O)(=O)N(C)C[C@@H]2Oc3ccc(NC(=O)Nc4ccc5c(c4)OCO5)cc3CC(=O)N([C@H](C)CO)C[C@@H]2C)cc1	0.7	-0.1	102.5*
CC(C)NC(=O)Nc1ccc2c(c1)CC(=O)N([C@H](C)CO)C[C@H](C)[C@H](CN(C)CC1CCCCC1)O2	3.4	·	34.7
Cc1cc(C)cc(N(CC(=O)Nc2c(C)cc(C)cc2C)S(C)(=O)=O)c1	-0.7	0.0	19.9
C[C@H]1CN([C@@H](C)CO)C(=O)c2cc(N(C)C)ccc2O[C@H]1CN(C)Cc1ccc(C(=O)Nc2ccccc2N)cc1	·	-1.6	109.9*
C[C@H](CO)N1C[C@H](C)[C@@H](CN(C)C(=O)NC2CCCCC2)Oc2c(NC(=O)Nc3ccc(C(F)(F)F)cc3)cccc2C1=O	·	-2.2	84.6*
CSc1sc(Cl)c2c1/C(=N\O)CC(C)(C)C2	·	-5.0	109.5*

Screening results deposited in PubChem BioAssay by Broad Institute.
